Compounds with a hit are over-represented: about 17% of the library has one in this group of screens.
DT40 TDP1 CPT – qHTS for Inhibitors of human tyrosyl-DNA phosphodiesterase 1 (TDP1): qHTS in cells in presence of CPT; 420,000 compounds, 12% hits; chicken DT40 Tdp1-/-;hTDP1 cells + 20 nM CPT, ATP luminescence, 48 h; Potency, µM (series often up to 46.2 µM), for the others: at the highest dose activity change, negative = growth inhibition, hits mostly inhibitors; note: % is set by controls: 0 for no effect and ±100 for the full control effect; nearly all actives have a fitted effect of over 55% in size
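Chicken DT40 Tdp1-/- cells complemented with human TDP1, 400 cells/well, exposed to compounds plus 20 nM camptothecin for at least 48 h at 37 C; viability read as ATP content by CellTiter-Glo luminescence.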
DT40 TDP1 no CPT – qHTS for Inhibitors of human tyrosyl-DNA phosphodiesterase 1 (TDP1): qHTS in cells in absence of CPT. DT40 Tdp1-/- hTDP1 cells, no CPT, ATP luminescence, 48 h. Potency, µM (series often up to 46.2 µM), inactives show at the highest dose activity change, negative = growth inhibition, actives largely listed as inhibitors. 420,000 compounds, 15% hits; note: % is set by controls: 0 for no effect and ±100 for the full control effect; nearly all actives have a fitted effect of over 55% in size
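Chicken DT40 Tdp1-/- cells stably complemented with human TDP1 were seeded at 400 cells/well with DMSO in place of 20 nM camptothecin. After compound pinning, cells grew at least 48 hr at 37 °C; viability read by CellTiter-Glo luminescence.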
ClpP mod – qHTS Assay for Activators of ClpP | ATP-dependent Clp protease proteolytic subunit (Bacillus subtilis (strain 168)), P80244 | purified B. subtilis ClpP, FRET peptide cleavage, 20 min | Potency, µM (doses to about 57.5 µM), inactives show top-dose activity change, negative = active | 340,000 compounds, 1.9% hits | AID 651965, 2013; active = well fitted falling curve with a large enough effect; inconclusive = small, poorly fitted or top-dose-only effect; inactive = no such curve, though single readings can be large or run the other way; note: the source files actives as falling curves though it sought activators and does not explain the sign; nearly all actives have a fitted effect of over 65% in size
Target sequence (P80244 whole entry, looked up): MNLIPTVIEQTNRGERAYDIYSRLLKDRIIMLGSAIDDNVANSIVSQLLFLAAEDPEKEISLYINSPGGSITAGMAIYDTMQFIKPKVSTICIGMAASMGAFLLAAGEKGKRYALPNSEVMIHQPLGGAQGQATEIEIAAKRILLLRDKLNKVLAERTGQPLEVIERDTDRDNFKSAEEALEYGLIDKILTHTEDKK
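ClpP 10 microg/mL final, pH 8 Tris/KCl buffer with BSA, glycerol, Tween-20; compound pinned in; FRET-FV substrate; RT 20 min; Ex320/Em430; ΔFRET vs ADEP 5.8 microM, DMSO, no enzyme.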
TDP1 block – qHTS Assay for Inhibitors of Tyrosyl-DNA Phosphodiesterase (TDP1); Tyrosyl-DNA phosphodiesterase 1 (Homo sapiens), Q9NUW8; recombinant TDP1, AlphaScreen DNA substrate cleavage; Potency, µM (top dose mostly 130 µM), inactives show at the highest dose activity change, negative = inhibition, usual class: inhibitors; 350,000 compounds, 0.28% hits; note: % is set by controls: 0 for no effect and ±100 for the full control effect; nearly all actives have a fitted effect of over 40% in size
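AlphaScreen read-out: signal falls as enzyme removes the 3' tyrosine-FITC from a 5'-biotinylated DNA oligo (15 nM, 5 min, RT). Enzyme was E. coli-made recombinant Tdp1 at 1 nM, exposed to compound for 15 min beforehand; beads 10 ug/ml, 10 min.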
Numbers without * were called inactive; [ ] = remark or other dose. Unless noted, calls come from the whole dose curve; as a rule, active = well fitted curve in the direction sought with a large enough effect; inconclusive = small, poorly fitted or top-dose-only effect, or another doubt; inactive = no such curve, though single readings can be large; an effect the other way counts as inactive or inconclusive. Potency is the fitted concentration of half-maximal effect.

What do the screens show for `C[C@H](CO)N1C[C@H](C)[C@@H](CN(C)Cc2ccncc2)Oc2ccc(NC(=O)Cn3cnnn3)cc2C1=O`?
DT40 TDP1 CPT: -6.8%; DT40 TDP1 no CPT: inconclusive; ClpP mod: -9.2%; TDP1 block: 1.4%

Results for Nc1ccc(C(=O)N/N=C\c2cc(N=Nc3cccc4ccccc34)ccc2O)cc1 ?
DT40 TDP1 CPT: 5.17µM*; DT40 TDP1 no CPT: 4.61µM*; ClpP mod: -0.9%; TDP1 block: 11.4%

What do the screens show for `CC(C)(C)c1ccc(S(=O)(=O)/C=C\C#N)cc1`?
DT40 TDP1 CPT: 0.473µM*; DT40 TDP1 no CPT: 0.531µM*; TDP1 block: 19.1%[56.1 µM]

Results for O=[N+]([O-])c1cc(-c2nc(-c3ccccn3)no2)ccc1NCc1ccccc1 ?
DT40 TDP1 CPT: -27.6%; DT40 TDP1 no CPT: -23.5%; ClpP mod: 0.0%; TDP1 block: -2.9%

What do the screens show for `COC(=O)C1=C(Nc2ccc(C)cc2)C=C(C)C(C(=O)OC)C1c1cccc(OC)c1` (configuration not stated)?
DT40 TDP1 CPT: inconclusive; DT40 TDP1 no CPT: inconclusive; ClpP mod: -3.4%; TDP1 block: 3.3%

What do the screens show for `Cc1ccc(NC(=O)NNS(=O)(=O)c2ccc(Br)cc2)cc1`?
DT40 TDP1 CPT: -3.9%; DT40 TDP1 no CPT: -15.3%; ClpP mod: -2.9%; TDP1 block: -2.9%

Results for O=C(O)C(c1ccccc1)C(O)c1ccc2c(c1)OCO2 (configuration not stated) ?
DT40 TDP1 CPT: 9.8%; DT40 TDP1 no CPT: 13.5%

What do the screens show for `COc1ccc(C(C)(NC(C)=O)c2nc(-c3cccc(C(=O)O)c3)cs2)cc1` (configuration not stated)?
DT40 TDP1 CPT: -16.4%; DT40 TDP1 no CPT: -5.4%; ClpP mod: -1.4%

What do the screens show for `O=C(CSc1cccc[n+]1[O-])Nc1ccc([N+](=O)[O-])cc1Cl`?
DT40 TDP1 CPT: inconclusive; DT40 TDP1 no CPT: inconclusive; ClpP mod: 0.3%; TDP1 block: 0.0%

What do the screens show for `Cc1nc2c(c(C)c1CCC(=O)Nc1ccc(F)cc1)c(=O)n(C)c(=O)n2C`?
DT40 TDP1 CPT: inconclusive; DT40 TDP1 no CPT: 13µM*; ClpP mod: -3.9%; TDP1 block: 3.5%

What do the screens show for `CCCc1ccc(-c2cc(NC(=O)CSc3nnc(N)s3)n(-c3ccccc3)n2)cc1`?
DT40 TDP1 CPT: 23.1µM*; DT40 TDP1 no CPT: 20.6µM*; TDP1 block: 2.7%

Results for COc1ccccc1OC(C)C(=O)Nc1c(C(=O)c2ccc(Cl)cc2)oc2ccccc12 (configuration not stated) ?
DT40 TDP1 CPT: -4.0%; DT40 TDP1 no CPT: 0.1%; ClpP mod: -0.6%; TDP1 block: -2.1%

Results for N#C/C(=C/c1ccc(N2CCOCC2)o1)c1ccc(Cl)cc1 ?
DT40 TDP1 CPT: inconclusive; DT40 TDP1 no CPT: 14.6µM*; ClpP mod: -0.7%; TDP1 block: 12.7%

Results for CCc1nn2c(-c3ccccc3OC)ccnc2c1-c1ccc(F)cc1 ?
DT40 TDP1 CPT: 23.1µM*; DT40 TDP1 no CPT: inconclusive; ClpP mod: -2.2%; TDP1 block: 1.9%

Results for S=C(Nc1cccc(Cl)c1)N(CCCN1CCCC1)Cc1cccn1Cc1ccc(Cl)cc1 ?
DT40 TDP1 CPT: inconclusive; DT40 TDP1 no CPT: 18.4µM*; TDP1 block: 10.5%

How did COc1ccccc1CN1C[C@@H]2C[C@@H](c3ccc(C)c(C)c3)N3CCC[C@@]23C1=O do in these assays?
DT40 TDP1 CPT: 14.6µM*; DT40 TDP1 no CPT: 16.4µM*; TDP1 block: 6.0%

Results for Cc1cc2nc(-c3cccc(NC(=O)c4ccc(Br)o4)c3C)oc2cc1C ?
DT40 TDP1 CPT: inconclusive; DT40 TDP1 no CPT: 23.1µM*; ClpP mod: -13.0%; TDP1 block: -8.4%

How did Oc1c(Br)cc(/C=N/Nc2ccc(Cl)nn2)cc1Br do in these assays?
DT40 TDP1 CPT: 8.5%; DT40 TDP1 no CPT: inconclusive; ClpP mod: -1.3%

What do the screens show for `CCC(C)NC(=O)CCC(=O)Nc1ccc2nc(N3CC(C)CC(C)C3)cc(C)c2c1` (configuration not stated)?
DT40 TDP1 CPT: -16.6%; DT40 TDP1 no CPT: 16.4µM*; TDP1 block: 0.0%

How did S=C1NC2(CCCCC2)NN1c1ccccc1 do in these assays?
DT40 TDP1 CPT: 23.1%; DT40 TDP1 no CPT: inconclusive; TDP1 block: 8.4%

How did CC(C)NC(=O)c1ccc(COc2ccc(C(C)(C)C)cc2)o1 do in these assays?
DT40 TDP1 CPT: inconclusive; DT40 TDP1 no CPT: 13µM*

Results for Cc1nc2c(C#N)c(C)[nH]n2c(=O)c1Cc1ccccc1 ?
DT40 TDP1 CPT: -18.5%; DT40 TDP1 no CPT: -8.8%; ClpP mod: inconclusive; TDP1 block: 0.0%

What do the screens show for `COc1ccc(N=Nc2ccc(N)nc2N)cc1`?
DT40 TDP1 CPT: -21.2%; DT40 TDP1 no CPT: -25.4%; TDP1 block: 8.6%

What do the screens show for `CCCCCCCNC(=O)C1CC(=O)N(C)C(=Nc2ccc(OC)cc2)S1` (configuration not stated)?
DT40 TDP1 CPT: inconclusive; DT40 TDP1 no CPT: inconclusive; ClpP mod: -1.6%; TDP1 block: 2.6%

What do the screens show for `CCc1nc2ccc(C(=O)NCc3ccc(OC)cc3)cn2c1N(CC)CCOC`?
DT40 TDP1 CPT: 14.6µM*; DT40 TDP1 no CPT: inconclusive; ClpP mod: -4.2%

Results for Cc1cn2c(=O)cc(COC(=O)c3ccc(NC(=O)c4ccc(F)cc4)cc3)nc2s1 ?
DT40 TDP1 CPT: inconclusive; DT40 TDP1 no CPT: inconclusive; ClpP mod: -13.5%; TDP1 block: -3.8%

Results for O=[N+]([O-])c1ccc(Nc2nc(N3CCOCC3)nc(N3CCOCC3)n2)cc1 ?
DT40 TDP1 CPT: inconclusive; DT40 TDP1 no CPT: inconclusive; ClpP mod: -4.5%

Results for CN(Cc1cnc2nc(N)nc(N)c2n1)c1ccc(C(=O)NC(CCC(=O)O)C(=O)O)cc1C(F)(F)F (configuration not stated) ?
DT40 TDP1 CPT: 0.0291µM*; DT40 TDP1 no CPT: 0.184µM*; ClpP mod: inconclusive

Results for CCCCCn1c(C)c2c(OCC)cccc(=O)c2c1C ?
DT40 TDP1 CPT: 23.1µM*; DT40 TDP1 no CPT: inconclusive; ClpP mod: -1.2%; TDP1 block: 9.0%
